Source: the supplement of paper PMC11417369
Over roughly 25,000 sequences, “ln(normalized median fluorescence intensity)” has its median near 9.3; the highest 2% begin near 10. The full list was thinned out, with the highest values kept by preference.

Tested on: PF3D7_0420300 AP2 domain 1 (GST-tagged)
Assay: gcPBM binding intensity (ln(normalized median fluorescence intensity)); higher = stronger DNA binding
Summary of the method: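 Probes on an Agilent 4 × 180k array were primer-extended, double-stranded and 36 bp long, taken from intergenic genomic regions, with negative controls added. GST-tagged P. falciparum DNA-binding domains from E. coli, about 25 μg on average, were applied to the array for 1 h in 1× PBS containing 1% milk, 0.2 mg/ml BSA, 0.5% salmon testes DNA and 0.03% Triton X-100. Binding intensity, obtained after Alexa488 anti-GST antibody detection and a 488 nm scan, is the highest Masliner-normalised natural-log median intensity across replicate spots of either probe orientation.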

Sequence	gcPBM binding intensity (ln)
TATATTAACAAAATGGTGCAATAATTTCTATATTGT [GTGCAC_site9430]	9.21
GAGAAATTTATACATACACACATATAAATATTATAG [CACACA_site7819]	9.6
TTAAACATATATTAAGCACACACAAACAAAAAAACA [CACACA_site8816]	9.9
TACAGATAAAAGTACACACACACACCGATATATATA [CACACA_site4675]	10.2
AAAATAATAAATAAATGTACATATATATATATATAT [XGTACX_site3078]	9.1
ATAAAACAAAAACACACACACATACACAAAAAAAAA [CACACA_site3848]	10.2
AAAAAAATAATCATCACACACGGAGAATGTCCAATA [CACACA_site5305]	9.6
CACAATGGTTTATATACACACTGTTGCAAATTCTTC [CACACA_site5659]	9.45
TTAATTAAATATTATACACACAAAAAAATAATTTTA [CACACA_site96]	9.27
AATACATATAAAAGTACACACACACCCATATATATA [CACACA_site8220]	10.2
CATTATGATTAAATATGTACATATTATTATATAAAT [XGTACX_site2477]	9.08
TTAAACTTGAGACACACACACACACGGATATAAAAA [CACACA_site6495]	10.2
GTTCATAAATTAAACACACACACACCGCTGGATACC [CACACA_site5779]	10.1
AAAAAAAAAAATTACACACATACATATAATAATAAT [CACACA_site2193]	9.85
AGCTATAATAAATATACACACATATATAAATATGTA [CACACA_site6583]	9.37
ATAATACAATTTATAACACACACACTATAATACATA [CACACA_site8338]	9.97
TATAAATAAAGACACACACACACACCGTATAATTAC [CACACA_site7829]	10.2
TTTTTTGTTAAGTTGGTGCAAACAATAGTTATTGAC	8.95
AATACTCAAAAGAATCGTACAAACAACACTCCCACG [XGTACX_site7564]	9.4
AGTATTCACTTAATATGTACATATTTATTATAAGAG [XGTACX_site3434]	9.11
CATATCATTGATTATAGTACACATACCATTTTTTAT [XGTACX_site6572]	9.45
AACAGATAAAAGGGTACACACATATATACAAGTACA [CACACA_site7959]	9.9
TAAAAATATAGGTATACACACATATAAATATAAATA [CACACA_site7785]	9.64

Sequence	gcPBM binding intensity (ln)
AAAAATAAATAAGACACACACAAAAAAAAAAAAAAA [CACACA_site1432]	9.54
TTTTTTATATATGTGTGTGTGTGTGTGTCAAGTTTA [GTGCAC_negctrl_site460]	10.3
AAGAAATATTTATACACACACACAAACATATATATA [CACACA_site1912]	10.2
TCATTCATATGTTACACACACACACCCACATAAAAA [CACACA_site3245]	10.1
TATTTTAATTATAAATTTAAAAAAAAAAAGAAAAAA [CACACA_negctrl_site1674]	9.01
ACGTTTTATAATTAATGTACAAATATTAAAATTGCA [XGTACX_site7869]	9.07
ATTCATTCATATGTTACACACACACCCACCCATAAA [CACACA_site9066]	10.2
ATATATATAAAACACACACACACATGTTTTAAAACT [CACACA_site78]	10.2
GGACAACAAACAAACACACACAAAAAAAAAATAAAA [CACACA_site3791]	9.84
AAACAAATAGACACTTGTACGTAAGTAAATAATTAA [XGTACX_site6157]	9.43
AAAAAAATTGGGAAAAGTACTTGCAGCTAGCTAAAA [XGTACX_site5178]	9.18
TCATTTCACAAACACACACACACAATATATTTCCTT [CACACA_site3905]	10.1
AGCTCTTGTCATTTTGCACACACACCCGTATAGGTT [CACACA_site3056]	10
TTAATATAACTTTTTGCACACTTAATTTTTTTTTTT [CACACA_site3364]	9.44
AAATTTGGCAAACACACACACACACCCACAGAGACA [CACACA_site4490]	10.3
CGTATATATATATACACACACATATATATATGTAAA [CACACA_site195]	9.69
TGTAATAAATAGTACACACACACATATATATATATT [CACACA_site1388]	9.94
ACTTGACACGGACACACACACATATATAAAAAAAAA [CACACA_site4576]	9.87
ATAATTTATATTCAGAAACACACGAAAAAAAAAAAT [CACACA_site1296]	9.64
AATATATAGCTAAAAACACACAAATATATACGCATA [CACACA_site3608]	9.69
TATAAAAAATAATACACACACATGGCGACAAAATAA [CACACA_site2420]	10.2
CTCTTGTCATTTTGCACACACACATGGATAGGTTAT [CACACA_site5655]	10.2
